Records with an inconclusive call do not appear. A call without a number means that no potency is given here. Unmarked numbers belong to inactive results. Calls of active or inactive are those of the source. Calls come from the whole dose curve; as a rule, active = well fitted curve in the direction sought with a large enough effect; inconclusive = small, poorly fitted or top-dose-only effect, or another doubt; inactive = no such curve, though single readings can be large; an effect the other way counts as inactive or inconclusive.
Legend:
HaCat [1] = test: Cytotoxic Profiling of Annotated Libraries Using Quantitative High-Throughput Screening (AID 1296008); conditions: Five cell lines viability, CellTiter-Glo ATP luminescence, 48-72 h; max response: active compounds read low; note: nearly all actives have a fitted effect of over 60% in size; note: potency is the fitted concentration of half-maximal effect
Summary of the method: (§1)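 Cells exposed to compounds for 48 or 72 hr at 37 degrees Celsius. Viability read as ATP-coupled luminescence with CellTiter-Glo after 10 min at room temperature.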

KB-3-1 = test: as above; conditions: Five cell lines viability, CellTiter-Glo ATP luminescence, 48-72 h; max response: active compounds read low
Summary of the method: as §1

NIH3T3 = test: as above; conditions: Five cell lines viability, CellTiter-Glo ATP luminescence, 48-72 h; max response: active compounds read low
Summary of the method: as §1

C33A = test: Primary qHTS to identify gynecologic anti-cancer compounds using libraries of approved drugs and bioactive compounds (AID 1345084); conditions: Gynecologic cancer cell panel viability, ATPlite luminescence, 48 h; series mostly up to 57.5 µM; note: nearly all actives have a fitted effect of over 55% in size; note: potency is the fitted concentration of half-maximal effect
Summary of the method: (§2)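 Cytotoxicity screen measuring ATP content by luciferase luminescence. Each compound is applied at five concentrations for 48 h at 37 C with 5% CO2.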

CAOV3 = test: as above; conditions: Gynecologic cancer cell panel viability, ATPlite luminescence, 48 h; series mostly up to 57.5 µM
Summary of the method: as §2

CASKI = test: as above; conditions: Gynecologic cancer cell panel viability, ATPlite luminescence, 48 h; series mostly up to 57.5 µM
Summary of the method: as §2

Es-2 = test: as above; conditions: Gynecologic cancer cell panel viability, ATPlite luminescence, 48 h; series mostly up to 57.5 µM
Summary of the method: as §2

HeLa = test: as above; conditions: Gynecologic cancer cell panel viability, ATPlite luminescence, 48 h; series mostly up to 57.5 µM
Summary of the method: as §2

Hek293T = test: as above; conditions: Gynecologic cancer cell panel viability, ATPlite luminescence, 48 h, control line for the selectivity index; series mostly up to 57.5 µM
Summary of the method: as §2

JEG-3 = test: as above; conditions: Gynecologic cancer cell panel viability, ATPlite luminescence, 48 h; series mostly up to 57.5 µM
Summary of the method: as §2

OV90 = test: as above; conditions: Gynecologic cancer cell panel viability, ATPlite luminescence, 48 h; series mostly up to 57.5 µM
Summary of the method: as §2

HACAT [2] = test: qHTS assay to identify novel small-molecules to repurpose for Merkel cell carcinoma treatment (AID 1296009); conditions: MCC and control cell lines, CellTiter-Glo viability, 72 h; at 44.8 µM (top of the series) unless noted; note: nearly all actives have a fitted effect of over 60% in size
Summary of the method: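 Cells were treated for 72 hr at 37 degree celsius with compounds in 8- or 11-point dose response. Viability was read by CellTiter-Glo luminescence, normalized to no-cell (cytotoxicity) and DMSO controls.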

For `O=S(=O)(Nc1ccccc1N1CCCCC1)c1ccc(Cl)s1`, the max response (HaCat [1]) was -19.5%, the max response (KB-3-1) was -15.2% and the max response (NIH3T3) was -6.22%. The Potency (C33A) was “inactive”, the Potency (CAOV3) was “inactive” and the Potency (CASKI) was “inactive”. For the same compound, the Potency (Es-2) was “inactive”, the Potency (HeLa) was “inactive” and the Potency (Hek293T) was “inactive”. The Potency (JEG-3) was “inactive”.
Compound `COc1cc(C(=O)NCC2(N(C)C)CCCC2)cc(OC)c1OCc1ccccc1` has a max response (HaCat [1]) of 3.73%, a max response (KB-3-1) of 3.26% and a max response (NIH3T3) of -9.79%. The Potency (C33A) was “inactive”, the Potency (CAOV3) was “inactive” and the Potency (CASKI) was “inactive”. The Potency (Es-2) was “inactive”, the Potency (HeLa) was “inactive” and the Potency (Hek293T) was “inactive”. For the same compound, the Potency (JEG-3) was “inactive” and the Potency (OV90) was “inactive”.
With `O=C(NCCN1CCOCC1)c1cc2c(Oc3ccc(NC(=O)C4(C(=O)Nc5ccc(F)cc5)CC4)cc3)ccnc2[nH]1` the max response (HaCat [1]) was -28.8%, the max response (KB-3-1) was 4.4% and the Potency (NIH3T3) was 6.51 µM (active). For the same compound, the Potency (C33A) was “inactive”, the Potency (CAOV3) was “inactive” and the Potency (CASKI) was “inactive”. The Potency (HeLa) was “inactive”, the Potency (Hek293T) was “inactive” and the Potency (JEG-3) was “inactive”.
For `CC(C)(N)c1ncc(-c2ccc(OC(F)(F)F)cc2)[nH]1`, the max response (HaCat [1]) was -18.6%, the max response (KB-3-1) was -11.1% and the Potency (C33A) was “inactive”. The Potency (CAOV3) was “inactive”, the Potency (CASKI) was “inactive” and the Potency (Es-2) was “inactive”. The Potency (HeLa) was “inactive”, the Potency (Hek293T) was “inactive” and the Potency (JEG-3) was “inactive”. The Potency (OV90) was “inactive”.
In the case of `O=C(C1CCCCC1)N(CCN1CCN(c2ccccc2O)CC1)c1ccccn1`, the outcome (HaCat [1]) is reported as “inactive”, the max response (KB-3-1) is reported as -15.9% and the outcome (HACAT [2]) is reported as “inactive”. The Potency (C33A) was “inactive”, the Potency (CAOV3) was “inactive” and the Potency (Es-2) was “inactive”. For the same compound, the Potency (HeLa) was “inactive”, the Potency (Hek293T) was “inactive” and the Potency (JEG-3) was “inactive”. For the same compound, the Potency (OV90) was “inactive”.
`O=c1nc(-c2ccccn2)sc2ccccc12` was tested, and the outcome (HaCat [1]) was “inactive”, the max response (KB-3-1) was 3.79% and the outcome (HACAT [2]) was “inactive”. For the same compound, the Potency (C33A) was “inactive”, the Potency (CAOV3) was “inactive” and the Potency (CASKI) was “inactive”. For the same compound, the Potency (Es-2) was “inactive”, the Potency (HeLa) was “inactive” and the Potency (Hek293T) was “inactive”. For the same compound, the Potency (JEG-3) was “inactive” and the Potency (OV90) was “inactive”.
With `COc1ccc(Cl)c(Nc2ncnc3cc(OCC4CCN(C)CC4)c(OC)cc23)c1` the Potency (HaCat [1]) was 4.11 µM (active), the max response (KB-3-1) was 2.68% and the Potency (NIH3T3) was 7.31 µM (active). The Potency (CAOV3) was 8.91 µM (active), the Potency (Es-2) was “inactive” and the Potency (HeLa) was “inactive”. For the same compound, the Potency (Hek293T) was “inactive” and the Potency (JEG-3) was “inactive”.
For `C=C(C)C(=O)O[C@H]1/C(C=O)=C\CC/C(CO)=C/[C@H]2OC(=O)C(=C)[C@@H]2[C@@H]1OC`, the outcome (HaCat [1]) was “inactive”, the max response (KB-3-1) was 9.81% and the outcome (HACAT [2]) was “inactive”. The Potency (C33A) was “inactive”, the Potency (CAOV3) was “inactive” and the Potency (CASKI) was “inactive”. The Potency (Es-2) was “inactive”, the Potency (HeLa) was “inactive” and the Potency (Hek293T) was “inactive”. The Potency (JEG-3) was “inactive” and the Potency (OV90) was “inactive”.
`Cc1cn2cc(C(=O)N(C)CCO)cc(NC3CCOc4cccc(C)c43)c2n1` (centres undefined) was tested, and the max response (HaCat [1]) was -18.4%, the outcome (KB-3-1) was “inactive” and the Potency (C33A) was “inactive”. The Potency (CAOV3) was “inactive”, the Potency (CASKI) was “inactive” and the Potency (Es-2) was “inactive”. For the same compound, the Potency (HeLa) was “inactive”, the Potency (Hek293T) was “inactive” and the Potency (JEG-3) was “inactive”. The Potency (OV90) was “inactive”.
`O=C1Cc2c([nH]c3ccc(Br)cc23)-c2ncccc2N1` was tested, and the max response (HaCat [1]) was 2.65%, the max response (KB-3-1) was 2.04% and the outcome (NIH3T3) was “inactive”. For the same compound, the Potency (C33A) was “inactive”, the Potency (CASKI) was “inactive” and the Potency (Es-2) was “inactive”. For the same compound, the Potency (Hek293T) was “inactive” and the Potency (JEG-3) was “inactive”.
For `O=c1[nH]c([C@@H]2CCCN2)nc2c1oc1ccc(Cl)cc12`, the Potency (HaCat [1]) was 1.46 µM (active), the max response (KB-3-1) was -19.5% and the max response (NIH3T3) was -23.2%. The Potency (CAOV3) was “inactive”, the Potency (CASKI) was “inactive” and the Potency (Es-2) was “inactive”. The Potency (Hek293T) was “inactive”, the Potency (JEG-3) was “inactive” and the Potency (OV90) was “inactive”.
With `C[C@H]1CC[C@@]2(OC1)O[C@H]1CC3[C@@H]4CC[C@@H]5C[C@@H](O[C@@H]6O[C@H](CO)[C@@H](O[C@@H]7O[C@H](CO[C@@H]8OC[C@@H](O)[C@H](O)[C@H]8O)[C@@H](O[C@@H]8O[C@H](CO)[C@H](O)[C@H](O)[C@H]8O)[C@H](O)[C@H]7O)[C@H](O)[C@H]6O)CC[C@]5(C)C4CC[C@]3(C)[C@H]1[C@@H]2C` (some centres undefined) the max response (HaCat [1]) was -10.6%, the outcome (KB-3-1) was “inactive” and the activity change, negative = cytotoxicity (C33A) was -0.589% [at 11.6 µM]. It also gave an activity change, negative = cytotoxicity (CAOV3) of 0.154% [at 11.6 µM], an activity change, negative = cytotoxicity (CASKI) of -0.139% [at 11.6 µM] and an activity change, negative = cytotoxicity (Es-2) of -0.634% [at 11.6 µM]. It also gave an activity change, negative = cytotoxicity (HeLa) of 17.3% [at 11.6 µM], an activity change, negative = cytotoxicity (Hek293T) of -0.448% [at 11.6 µM] and an activity change, negative = cytotoxicity (JEG-3) of -1.5% [at 11.6 µM]. The activity change, negative = cytotoxicity (OV90) was -9.4% [at 11.6 µM].
Work on `O=C(NCc1ccccc1)c1ccc2c(=O)n(-c3cccc(C(F)(F)F)c3)c(=S)[nH]c2c1` yielded a max response (HaCat [1]) of -51.3%, a max response (KB-3-1) of -9.36% and a max response (NIH3T3) of -30.9%. For the same compound, the Potency (C33A) was “inactive”, the Potency (CASKI) was “inactive” and the Potency (Es-2) was “inactive”. For the same compound, the Potency (HeLa) was “inactive”, the Potency (Hek293T) was “inactive” and the Potency (JEG-3) was “inactive”. For the same compound, the Potency (OV90) was “inactive”.
`COc1ccc(-c2ccccc2)cc1NS(=O)(=O)c1cc(Cl)cc(Cl)c1O` was tested, and the outcome (HaCat [1]) was “inactive”, the max response (KB-3-1) was 4.02% and the outcome (HACAT [2]) was “inactive [at 17.4 µM]”. For the same compound, the Potency (C33A) was “inactive” and the Potency (CAOV3) was “inactive”.
With `C[C@H]1CC[C@@]2(OC1)O[C@H]1CC3[C@@H]4CC[C@@H]5C[C@@H](O[C@@H]6O[C@H](CO)[C@@H](O[C@@H]7O[C@@H](C)[C@H](O)[C@@H](O)[C@H]7O)[C@H](O)[C@H]6O[C@@H]6O[C@H](CO)[C@@H](O)[C@H](O)[C@H]6O)CC[C@]5(C)C4CC[C@]3(C)[C@H]1[C@@H]2C` (some centres undefined) the max response (HaCat [1]) was -24.5%, the max response (KB-3-1) was 0.898% and the activity change, negative = cytotoxicity (C33A) was -15.7% [at 11.6 µM]. The activity change, negative = cytotoxicity (CAOV3) was -14.9% [at 11.6 µM], the activity change, negative = cytotoxicity (CASKI) was 2.17% [at 11.6 µM] and the activity change, negative = cytotoxicity (Es-2) was 0.261% [at 11.6 µM]. The activity change, negative = cytotoxicity (HeLa) was 24.8% [at 11.6 µM], the activity change, negative = cytotoxicity (Hek293T) was -22.5% [at 11.6 µM] and the activity change, negative = cytotoxicity (JEG-3) was 3.99% [at 11.6 µM]. For the same compound, the activity change, negative = cytotoxicity (OV90) was -17.7% [at 11.6 µM].
For `C=C1/C(=C/C=C2\CCC[C@]3(C)[C@@H]([C@H](C)CC[C@@H](O)C(C)(C)O)CC[C@@H]23)C[C@@H](O)C[C@@H]1O`, the max response (HaCat [1]) was -0.344%, the max response (KB-3-1) was -22.3% and the Potency (NIH3T3) was 0.0146 µM (active). The Potency (CASKI) was “inactive” and the Potency (Es-2) was “inactive”.
`O=c1[nH]c2ccc(C#CCN3CCC(Cc4ccccc4)CC3)cc2[nH]1` was tested, and the max response (HaCat [1]) was 0.764%, the max response (KB-3-1) was -17.6% and the Potency (C33A) was “inactive”. The Potency (CAOV3) was “inactive”, the Potency (CASKI) was “inactive” and the Potency (Es-2) was “inactive”. The Potency (HeLa) was “inactive”, the Potency (Hek293T) was “inactive” and the Potency (JEG-3) was “inactive”. The Potency (OV90) was “inactive”.
`c1cc(NC2CCNCC2)nc(-c2cnc3ccccn23)c1` was tested, and the Potency (HaCat [1]) was 3.66 µM (active), the Potency (KB-3-1) was 3.26 µM (active) and the Potency (NIH3T3) was 5.8 µM (active). For the same compound, the Potency (CASKI) was 10 µM (active), the Potency (Es-2) was 17.8 µM (active) and the Potency (HeLa) was 8.91 µM (active). For the same compound, the Potency (JEG-3) was “inactive” and the Potency (OV90) was 11.2 µM (active).
With `C=C1[C@@H](OC(C)=O)CC[C@@]2(C)[C@@H](OC(C)=O)[C@H](OC(C)=O)C3=C(C)C[C@H](OC(=O)C(C)CC)[C@@H]([C@@H](OC(C)=O)[C@H]12)C3(C)C` (some centres undefined) the Potency (HaCat [1]) was 1.93 µM (active), the Potency (KB-3-1) was 2.43 µM (active) and the Potency (NIH3T3) was 5.44 µM (active). For the same compound, the Potency (OV90) was “inactive”.

Reference: PubChem BioAssay (NCATS)
